Assay results reported in ChEMBL document CHEMBL4513135, “CO-ADD screening of IQOG CSIS (Spain) compounds”.
Potency and affinity values are given separately.

test system: Klebsiella pneumoniae; conditions: Concentration 32 ug.mL-1; ASSAY_TEST Inhibition of Bacterial Growth; detection method Absorption (OD600); MEDIA CAMHB; plate type 384well; NBS; CORNING #3640; time 18 hr

| SMILES | Inhibition [%] |
| --- | --- |
| CN1C/C(=C\Br)n2c1c(C#N)cc(C#N)c2=O | 4.89 |
| CC(=O)Oc1ccc(C=C2N=C(c3ccccc3)OC2=O)c(OC(C)=O)c1 | 2.13 |
| COc1[nH]c(=O)ccc1C#N | 19.79 |
| CC1=N/C(=C(\C)c2ccccc2)C(=O)O1 | -1.65 |
| COC(=O)C(C#N)=Cc1ccccc1 | 12.71 |
| Cn1ccnc1C1C2=C(CC(C)(C)CC2=O)Oc2nc3c(c(N)c21)CCCC3 (stereo not given) | 9.51 |
| C#CCN(C)Cc1cc2cc(OCCCC3CCN(Cc4ccc(OC)c5ncccc45)CC3)ccc2n1C | -9.53 |
| O=C1NC(=S)N/C1=C\c1ccccc1 | 18.56 |
| C#CCNc1nc(NCC#C)c(C#N)cc1C#N | -4.98 |
| Cl.OCCCC1CCNCC1 | 3.57 |
| O=C(N/N=C/Cc1ccccc1)c1cc2ccccc2n1Cc1ccccc1 | 4.61 |
| Nc1c2c(nc3c1CC(c1c(Cl)cccc1Cl)C(=O)N3)CCCC2 (stereo not given) | 0.93 |
| COc1cccc(C2c3c(nc4c(c3N)CCCC4)Oc3ccc4ccccc4c32)c1 (stereo not given) | 7.83 |
| COc1ccc2c(c1)cc(/C=C/[N+](=O)[O-])n2C | 9.01 |
| O=C1NC(=O)C(=Cc2ccccc2)N1 | 12.73 |
| CCOC(=O)N/N=C/c1ccccc1 | 8.83 |
| N#Cc1cc(C#N)c(Cl)nc1N | -13.03 |
| N#Cc1c(N)nc(N)c(C#N)c1-c1ccccc1 | 13.82 |
| COc1ccc2cc(C3C4=C(CC(C)(C)CC4=O)Oc4nc5c(c(N)c43)CCCCC5)c(Cl)nc2c1 (stereo not given) | 4.86 |
| CNC(=O)c1cc2cc(OCc3ccccc3)ccc2n1C | 4.29 |

| SMILES | Inhibition [%] |
| --- | --- |
| CN(C)c1cccc(C(=O)c2cccc(N(C)C)c2)c1 | 6.77 |
| C/C(Cc1ccccc1)=N/NC(=O)c1c[nH]c2ccc(O)cc12 | 5.8 |
| N#Cc1cc(C#N)c(Cl)nc1Cl | 2.35 |
| Cn1ccnc1C1c2c(nc3c(c2N)CCC3)Oc2ccc3ccccc3c21 (stereo not given) | 7.74 |
| COc1ccccc1C1C(C#N)=C(N)Oc2c1ccc1ccccc21 (stereo not given) | 8.71 |
| Cl.ClCCCN1CCCC1 | 2.47 |
| Cn1c(C(=O)N2CCOCC2)cc2cc(OCCCC3CCN(Cc4ccccc4)CC3)ccc21 | 2.68 |
| C#CCN(C)c1nc(NCC2CCN(Cc3ccccc3)CC2)c(C#N)c(-c2ccccc2)c1C#N | 6.45 |
| CC1CC(=O)Nc2c1c(Cl)nc1nc3c(c(N)c21)CCCC3 (stereo not given) | 13.46 |
| C=C1CN(C)c2c(C#N)c(-c3ccccc3)c(C#N)c(=O)n21 | -0.48 |
| CC(=O)Oc1ccc(C=C2N=C(c3ccccc3)OC2=O)cc1 | -12.75 |
| C=CCNCc1cc2cc(OCCCC3CCN(Cc4ccccc4)CC3)ccc2[nH]1.O.O=C(O)C(=O)O.O=C(O)C(=O)O | -6.45 |
| C#CCN(C)Cc1cc2cc(OCc3ccccc3)ccc2n1C.O=C(O)C(=O)O | 16.32 |
| CC(C)(C)OC(=O)N[C@H]1CC[C@H](O)CC1 | 7.91 |
| O=c1oc2cc(O)ccc2cc1-c1ccccc1 | 3.33 |
| O[C@H]1CC[C@H](NCc2ccccc2)CC1 | 16.79 |
| N#Cc1cc2c(N)c3c(nc2nc1Cl)CCN(Cc1ccccc1)C3 | 13.32 |
| CC1Cc2c(nc3c(c2N)CCCC3)NC1=O (stereo not given) | 17.01 |
| CC(=O)NC(=Cc1ccccc1)C(=O)O | 19.96 |
| C#CCN1CCc2nc3nc(NC4CCN(Cc5ccccc5)CC4)c(C#N)cc3c(N)c2C1 | 10.49 |

test system: Candida albicans; conditions: 32 ug/mL

| SMILES | Inhibition [%] |
| --- | --- |
| CN1C/C(=C\Br)n2c1c(C#N)cc(C#N)c2=O | 3.61 |
| CC(=O)Oc1ccc(C=C2N=C(c3ccccc3)OC2=O)c(OC(C)=O)c1 | 3.75 |
| COc1[nH]c(=O)ccc1C#N | 7.91 |
| CC1=N/C(=C(\C)c2ccccc2)C(=O)O1 | 0.7 |
| COC(=O)C(C#N)=Cc1ccccc1 | 3.86 |
| Cn1ccnc1C1C2=C(CC(C)(C)CC2=O)Oc2nc3c(c(N)c21)CCCC3 (stereo not given) | 1.3 |
| C#CCN(C)Cc1cc2cc(OCCCC3CCN(Cc4ccc(OC)c5ncccc45)CC3)ccc2n1C | 0.97 |
| O=C1NC(=S)N/C1=C\c1ccccc1 | 0.81 |
| C#CCNc1nc(NCC#C)c(C#N)cc1C#N | 3.76 |
| Cl.OCCCC1CCNCC1 | 1.52 |
| O=C(N/N=C/Cc1ccccc1)c1cc2ccccc2n1Cc1ccccc1 | 1.98 |
| Nc1c2c(nc3c1CC(c1c(Cl)cccc1Cl)C(=O)N3)CCCC2 (stereo not given) | -0.19 |
| COc1cccc(C2c3c(nc4c(c3N)CCCC4)Oc3ccc4ccccc4c32)c1 (stereo not given) | -0.15 |
| COc1ccc2c(c1)cc(/C=C/[N+](=O)[O-])n2C | 2.82 |
| O=C1NC(=O)C(=Cc2ccccc2)N1 | -0.05 |
| CCOC(=O)N/N=C/c1ccccc1 | 4.9 |
| N#Cc1cc(C#N)c(Cl)nc1N | 2.15 |
| N#Cc1c(N)nc(N)c(C#N)c1-c1ccccc1 | 1.47 |
| COc1ccc2cc(C3C4=C(CC(C)(C)CC4=O)Oc4nc5c(c(N)c43)CCCCC5)c(Cl)nc2c1 (stereo not given) | 23 |
| CNC(=O)c1cc2cc(OCc3ccccc3)ccc2n1C | 3.06 |

| SMILES | Inhibition [%] |
| --- | --- |
| CN(C)c1cccc(C(=O)c2cccc(N(C)C)c2)c1 | -0.28 |
| C/C(Cc1ccccc1)=N/NC(=O)c1c[nH]c2ccc(O)cc12 | 0.37 |
| N#Cc1cc(C#N)c(Cl)nc1Cl | 33.1 |
| Cn1ccnc1C1c2c(nc3c(c2N)CCC3)Oc2ccc3ccccc3c21 (stereo not given) | 1.46 |
| COc1ccccc1C1C(C#N)=C(N)Oc2c1ccc1ccccc21 (stereo not given) | 1.78 |
| Cl.ClCCCN1CCCC1 | 8.26 |
| Cn1c(C(=O)N2CCOCC2)cc2cc(OCCCC3CCN(Cc4ccccc4)CC3)ccc21 | 1.38 |
| C#CCN(C)c1nc(NCC2CCN(Cc3ccccc3)CC2)c(C#N)c(-c2ccccc2)c1C#N | 0.51 |
| CC1CC(=O)Nc2c1c(Cl)nc1nc3c(c(N)c21)CCCC3 (stereo not given) | 3.48 |
| C=C1CN(C)c2c(C#N)c(-c3ccccc3)c(C#N)c(=O)n21 | 3.72 |
| CC(=O)Oc1ccc(C=C2N=C(c3ccccc3)OC2=O)cc1 | -0.21 |
| C=CCNCc1cc2cc(OCCCC3CCN(Cc4ccccc4)CC3)ccc2[nH]1.O.O=C(O)C(=O)O.O=C(O)C(=O)O | 0.53 |
| C#CCN(C)Cc1cc2cc(OCc3ccccc3)ccc2n1C.O=C(O)C(=O)O | 2.13 |
| CC(C)(C)OC(=O)N[C@H]1CC[C@H](O)CC1 | 0.02 |
| O=c1oc2cc(O)ccc2cc1-c1ccccc1 | -0.21 |
| O[C@H]1CC[C@H](NCc2ccccc2)CC1 | -0.77 |
| N#Cc1cc2c(N)c3c(nc2nc1Cl)CCN(Cc1ccccc1)C3 | 2.4 |
| CC1Cc2c(nc3c(c2N)CCCC3)NC1=O (stereo not given) | 1.73 |
| CC(=O)NC(=Cc1ccccc1)C(=O)O | 2.49 |
| C#CCN1CCc2nc3nc(NC4CCN(Cc5ccccc5)CC4)c(C#N)cc3c(N)c2C1 | 5.66 |
